MITF TRPM1 HTS – MITF TRPM1 promoter activation in melanoma cells. activation, % at 12.5 µM. SK-MEL-5 TRPM1-promoter luciferase, 24 h; % of positive control, neutral wells = 0. 300,000 compounds, 0.75% hits. AID 588334;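 active = mean activation of at least 80% with every replicate also reaching 80%; inconclusive = mean reaches 80% but some replicate falls short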
C2C12 statin – suppression of simvastatin myotoxicity | C2C12 myotubes + simvastatin, ATP luminescence, 48 h; scaled: DMSO 0, geranylgeraniol control 100 | AID 602340 | 330,000 compounds, 0.78% hits | rescue of ATP level, % at 7.49 µM;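 active = mean ATP rescue above about 67%, or every replicate alone reaching that limit, limit read from the data, passing the limit was not always enough; inconclusive = no clear call, values can overlap the other calls; inactive = mean under the limit and some replicate under it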;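 also: myotubes were challenged with 10 µM simvastatin during compound exposure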
Wnt act – Wnt/beta-catenin pathway activation; Wnt/beta-catenin reporter cell assay, activator, plate reader; activation, % at 9.35 µM; 300,000 compounds, 1.2% hits; in the data active = activation above about 30%, passing the limit was not always enough; inconclusive = no clear call, values can overlap the other calls
esBAF inh – blocks esBAF chromatin remodeling in mouse ES cells | 350,000 compounds, 2% hits | AID 602393 | Bmi1-luciferase knock-in reporter, 24 h; 100% = twice the neutral-well signal | reporter increase, % at 12.5 µM; in the data active = activation above about 40%; inconclusive = no clear call, values can overlap the other calls;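 also: a rise in the Bmi1 reporter signal indicates esBAF inhibition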
Large screens that a line does not name were inactive. Compounds with a hit are over-represented: about 3% of the library has one in this group of screens.

Cc1ccc(-c2nc3ccccn3c2NCc2ccc3c(c2)OCO3)cc1	Wnt act inconclusive, esBAF inh 44
COc1cc(S(=O)(=O)Nc2ncccc2C)c(OC)cc1Cl	C2C12 statin 121
CN(C)c1ccc(/C=N\NC(=O)c2cccc3cc[nH]c23)cc1	esBAF inh 54 (no result: MITF TRPM1 HTS)
COc1ccc(S(=O)(=O)N(C)C[C@H]2OCCCC[C@@H](C)Oc3ccc(NC(=O)c4ccccc4)cc3C(=O)N([C@@H](C)CO)C[C@H]2C)cc1	none (no result: MITF TRPM1 HTS, C2C12 statin, Wnt act)
CN1CCN(Cc2cc(Cl)c3cccnc3c2OC(=O)c2cccs2)CC1	Wnt act 62 (no result: C2C12 statin, esBAF inh)
CC(=O)COc1ccc2cc(-c3ccccc3)c(=O)oc2c1	none (no result: MITF TRPM1 HTS)
Cc1cccnc1NC(=O)Nc1cccc(F)c1	esBAF inh 48.3 (no result: MITF TRPM1 HTS)
CCCNC(=O)C[C@H]1C[C@@H]2c3cc(NC(=O)C4CCC4)ccc3O[C@@H]2[C@H](CO)O1	none (no result: MITF TRPM1 HTS, Wnt act)
CC1CCCCN1S(=O)(=O)c1ccc(C(=O)Nc2sccc2C(N)=O)cc1 (stereo unspecified)	C2C12 statin 109, esBAF inh 83
COc1ccc(NC(=O)Nc2cc(C)ccc2OC)cc1	none (no result: Wnt act)
O=C(c1cc(-c2ccccc2Cl)on1)N1CCN(C(=O)c2ccco2)CC1	none (no result: Wnt act)
CN(C)c1ccc(/C=N/NC(=O)c2cc(=O)[nH]c3ccccc23)cc1	none
COc1ccc(NC(=S)N(CCc2ccc(OC)c(OC)c2)Cc2ccccn2)cc1	none
Brc1ccccc1-n1nnc(-c2cccnc2)n1	MITF TRPM1 HTS inconclusive, esBAF inh inconclusive
OC(c1ccccc1)c1nc(-c2cccs2)cs1 (stereo unspecified)	esBAF inh 49 (no result: MITF TRPM1 HTS)
O=c1oc(/C=C/c2ccco2)nc2sc3c(c12)CCC3	MITF TRPM1 HTS 82
COc1ccc(-c2cc3nc4ccccc4n3c(N)c2C#N)cc1	MITF TRPM1 HTS 114 (no result: C2C12 statin, esBAF inh)
COc1ccc(C2=CN(Cc3ccccc3)C(c3ccccc3)CC2=O)cc1 (stereo unspecified)	MITF TRPM1 HTS 100
C[C@H](CO)N1C[C@H](C)[C@H](CN(C)CC2CC2)Oc2ncc(-c3ccc(C#N)cc3)cc2C1=O	none (no result: MITF TRPM1 HTS, Wnt act)
O=C(Nc1ccccn1)c1ccc(NC(=O)c2ccco2)cc1	MITF TRPM1 HTS 86 (no result: Wnt act)
Cc1ccccc1NC(=O)c1ccc(NC(=O)c2ccco2)cc1	none (no result: Wnt act)
Cc1cc(C)n(C(=O)c2cc3ccccc3c(=O)o2)n1	C2C12 statin 93.1 (no result: Wnt act)
COc1ccc(NC(=O)N(C)C[C@@H]2Oc3ccc(NC(=O)Nc4ccc5c(c4)OCO5)cc3CC(=O)N([C@@H](C)CO)C[C@H]2C)cc1	none (no result: MITF TRPM1 HTS, Wnt act)
CC(C)(C)C(=O)/C=C/c1ccc(Oc2ccccc2)cc1	Wnt act 33
Cc1noc(C)c1NC(=O)N(C)C[C@H]1OCCCC[C@H](C)Oc2ccc(NC(=O)Cc3ccccc3)cc2C(=O)N([C@@H](C)CO)C[C@H]1C	none (no result: MITF TRPM1 HTS, C2C12 statin, Wnt act)
Cc1ccc(-c2nc(Nc3ccccc3)n[nH]2)cc1	Wnt act 45 (no result: C2C12 statin, esBAF inh)
S=C(NCc1ccccn1)Nc1ccc(Cl)cc1Cl	esBAF inh 49 (no result: Wnt act)
Cc1cccc(OCCn2c(=O)n(C)c3ccccc32)c1	Wnt act inconclusive, esBAF inh 78
CCC(=O)Nc1ccc2c(c1)OC[C@@H](C)N(C(=O)CC)C[C@@H](C)[C@@H](OC)CN(C)C2=O	none (no result: MITF TRPM1 HTS, Wnt act)
O=C(NCCNC(=O)c1ccccc1)c1ccccc1	none (no result: C2C12 statin, esBAF inh)
COCC(=O)Nc1ccc2c(c1)C(=O)N(C)[C@@H]1CC[C@H](CC(=O)NCCc3ccncc3)O[C@H]1CO2	none (no result: MITF TRPM1 HTS, Wnt act)
COc1ccccc1NS(=O)(=O)c1ccc(C)c(C(=O)Nc2cc(C)on2)c1	none
CC(=O)Nc1ccc(S(=O)(=O)Oc2cccc(N3C(=O)C4CC=CCC4C3=O)c2)cc1 (stereo unspecified)	none (no result: MITF TRPM1 HTS, C2C12 statin, esBAF inh)
O=C(Nc1cccc(O)c1)c1cccc(S(=O)(=O)N2CCCCCC2)c1	esBAF inh 53.4
Clc1ccccc1-c1ncc(-c2ccccc2)o1	Wnt act 56.5
CN(C)c1ccc(/C=N/NC(=O)c2ccn(C)n2)cc1	Wnt act 34 (no result: C2C12 statin, esBAF inh)
COc1ccc(NC(=O)c2cc3cc(OC)ccc3oc2=O)cc1	none
COc1ccc(S(=O)(=O)N(C)C[C@H]2Oc3c(NC(=O)Nc4ccccc4)cccc3C(=O)N([C@H](C)CO)C[C@H]2C)cc1	C2C12 statin 78 (no result: MITF TRPM1 HTS, Wnt act)
C[C@@H]1CN([C@H](C)CO)C(=O)c2cc(/C=C/c3ccccc3)cnc2O[C@@H]1CN(C)C(=O)c1ccc(F)cc1	none (no result: MITF TRPM1 HTS, Wnt act)
CCOc1ccc2oc(C(=O)NNC(=O)c3ccccc3O)c(C)c2c1	esBAF inh 48
CC1(C)CC(NC(=O)C2CCC(=O)N(Cc3ccccc3F)C2)CC(C)(C)C1 (stereo unspecified)	esBAF inh 47
CCOc1ccc2c(c1)C(=NNC(=O)c1ccncc1)c1cc(OCC)ccc1-2	Wnt act 49, esBAF inh 54
COCC(=O)Nc1ccc2c(c1)[C@@H]1C[C@H](CC(=O)NCCN3CCCCC3)O[C@@H](CO)[C@@H]1O2	none (no result: MITF TRPM1 HTS, Wnt act)
C[C@H](CO)N1C[C@H](C)[C@H](CN(C)C(=O)Nc2ccc(C(F)(F)F)cc2)Oc2ccc(NC(=O)CCCCCC(=O)Nc3ccccc3N)cc2CC1=O	none (no result: MITF TRPM1 HTS, Wnt act)
C[C@H](CO)N1C[C@H](C)[C@@H](CN(C)S(=O)(=O)c2ccc(F)cc2)Oc2c(NC(=O)C3CC3)cccc2C1=O	none (no result: MITF TRPM1 HTS, Wnt act)
C[C@@H]1CN([C@@H](C)CO)C(=O)c2cc(NS(=O)(=O)c3ccccc3)ccc2O[C@H]1CN(C)C(=O)Nc1ccc2c(c1)OCO2	none (no result: MITF TRPM1 HTS, C2C12 statin, Wnt act)
C[C@@H]1CCCCO[C@@H](CN(C)C(=O)Cc2ccccc2)[C@H](C)CN([C@@H](C)CO)C(=O)c2cc(NS(=O)(=O)c3ccccc3)ccc2O1	none (no result: MITF TRPM1 HTS, C2C12 statin, Wnt act)
COCc1cc(C)nc(OCC(=O)N/N=C/c2ccc(-c3cc([N+](=O)[O-])ccc3C)o2)c1C#N	none (no result: C2C12 statin, esBAF inh)
CCOc1ccc(NC(=O)c2ccncc2)cc1	none (no result: C2C12 statin, Wnt act, esBAF inh)
CC=Cc1ccc2n(c1=O)C[C@@H]1[C@@H](CO)[C@H](C(=O)N3CCC(Cc4ccccc4)CC3)N(C)[C@H]21 (mixture of isomers)	none (no result: MITF TRPM1 HTS, Wnt act)
CCC(=O)N1CCc2cc(Br)cc(S(=O)(=O)NCCN3CCCC3)c21	none
OCCCN=c1cc(-c2ccccc2)oc2ccc(Cl)cc12	esBAF inh 72 (no result: Wnt act)
CO[C@H]1CN(C)C(=O)c2ccc(NC(=O)CC(F)(F)F)cc2OC[C@H](C)N(S(=O)(=O)c2cn(C)cn2)C[C@H]1C	none (no result: MITF TRPM1 HTS, Wnt act)
O=C(/C=C\Nc1ccc(Cl)cn1)c1ccc(Br)cc1	MITF TRPM1 HTS 103, Wnt act 36 (no result: C2C12 statin, esBAF inh)
C[C@H](CO)N1C[C@H](C)[C@@H](CN(C)Cc2ccc(C(F)(F)F)cc2)Oc2ccc(NC(=O)Cc3cn(C)c4ccccc34)cc2CC1=O	C2C12 statin 115 (no result: MITF TRPM1 HTS, Wnt act)
Cc1ccc(-n2c(C)nn(CCOc3ccccc3)c2=O)cc1	esBAF inh 45
Cc1cc(=O)n2c(C)n[nH]c2n1	C2C12 statin 120 (no result: MITF TRPM1 HTS)
Cc1ccccc1NC(=O)Nc1ccc(C(F)(F)F)cc1	Wnt act 38 (no result: C2C12 statin, esBAF inh)
COc1cc(SC)ccc1C(=O)Nc1ccccc1C#N	C2C12 statin 99, esBAF inh 43
COc1ccc(S(=O)(=O)N2CCOCC2)cc1NC(=O)c1ccc2c(c1)OCCO2	Wnt act 40
C[C@@H]1CCCCO[C@H](CN(C)Cc2ccc(C(=O)O)cc2)[C@H](C)CN([C@@H](C)CO)C(=O)c2cc(NC(=O)C3CCCCC3)ccc2O1	none (no result: MITF TRPM1 HTS, C2C12 statin, Wnt act)
CC1CCCN(C(=O)CSc2nnc(-c3cccs3)o2)C1 (stereo unspecified)	MITF TRPM1 HTS 89
O=C(Nc1ccc2c(c1)CCC2)c1ccc(Cl)nc1	esBAF inh 82
CC(=O)Oc1ccc(-c2cc3ccc(OC(C)=O)cc3oc2=O)cc1	Wnt act 51 (no result: MITF TRPM1 HTS, C2C12 statin, esBAF inh)
COc1ccccc1Nc1nc(N)nc(-c2oc3ccccc3c2C)n1	none (no result: MITF TRPM1 HTS, Wnt act)
CO[C@H]1CN(C)C(=O)c2cc(NC(C)=O)ccc2OC[C@@H](C)N(Cc2ccccc2F)C[C@@H]1C	none (no result: MITF TRPM1 HTS, Wnt act)
CN1C(=O)c2cc(NS(=O)(=O)c3ccccc3Cl)ccc2OC[C@H]2O[C@@H](CC(=O)O)CC[C@@H]21	none (no result: MITF TRPM1 HTS, Wnt act)

Screens: PubChem BioAssay, Broad Institute
